Reference: PubChem BioAssay (EPA / NIEHS)
Results filed as inconclusive are left out. Active and inactive are the calls of the source. How the source made its calls, unless noted: active means hit-call score of the fitted dose curve at least 0.9, where 1 is the maximum; inactive means score below 0.9.

Key:
[1] = ATG_NFI_CIS: Attagene CIS-FACTORIAL HepG2 Assay for human Nuclear Factor I (NFI) (AID 2282989); details: HepG2 cis-regulatory reporter, NFI response element transcription; actives raise or lower the signal
Outline: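 Reporter transcripts were measured by RT-PCR with fluorescent primer extension and capillary electrophoresis 24 h post-treatment. HepG2 cells carried transiently transfected cis-regulated reporter constructs reporting endogenous factor activity; gain or loss fitted against DMSO baseline.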

[2] = target: Myc proto-oncogene protein (Homo sapiens) (UniProt P01106); test: ATG_Myc_CIS: Attagene CIS-FACTORIAL HepG2 Assay for human Myelocytomatosis (Myc) Proto-Oncogene Transcription Factor (AID 2282990); details: HepG2, Attagene cis-reporter transcription factor activity; actives raise or lower the signal
Myc proto-oncogene protein (Homo sapiens), sequence (P01106 whole entry, looked up): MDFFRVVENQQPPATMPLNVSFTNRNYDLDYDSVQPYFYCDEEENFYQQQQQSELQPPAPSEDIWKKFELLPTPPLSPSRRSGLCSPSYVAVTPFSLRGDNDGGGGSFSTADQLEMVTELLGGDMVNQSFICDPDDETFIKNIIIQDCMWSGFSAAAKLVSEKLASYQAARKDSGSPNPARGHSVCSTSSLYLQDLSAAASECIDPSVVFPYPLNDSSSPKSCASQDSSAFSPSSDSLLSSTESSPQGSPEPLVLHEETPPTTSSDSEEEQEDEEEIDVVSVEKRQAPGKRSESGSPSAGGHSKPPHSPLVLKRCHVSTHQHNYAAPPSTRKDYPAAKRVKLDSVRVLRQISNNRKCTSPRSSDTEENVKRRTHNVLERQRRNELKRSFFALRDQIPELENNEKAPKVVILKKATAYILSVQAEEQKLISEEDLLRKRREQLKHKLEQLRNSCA
Outline: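 HepG2 cells transiently transfected with multiple cis-promoter-driven reporter transcription units, so endogenous TF activity is read. After 24 h compound exposure, reporter mRNA was quantified by RT-PCR, 6-FAM labelling, HpaI digestion and capillary electrophoresis; bidirectional fit versus DMSO.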

[3] = ATG_NRF2_ARE_CIS: Attagene CIS-FACTORIAL HepG2 Assay for human Nuclear Factor Erythroid 2 Related Factor 2 (NFR2) response to Antioxidant Response Elements (ARE) (AID 2282992); details: HepG2 Attagene ARE/NRF2 reporter, transcription factor activity; actives raise or lower the signal;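 on AC50: reporter mRNA level measured by RT-PCR and capillary electrophoresis fluorescence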
Outline: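 Fluorescence intensity of reporter-specific cDNA fragments, separated by capillary electrophoresis, reflects mRNA induction in transfected HepG2 cells at 24 h. Activity is fitted bidirectionally, DMSO serving as baseline.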

[4] = ATG_Oct_MLP_CIS: Attagene CIS-FACTORIAL HepG2 Assay for human Octamer-Binding Transcription Factor (Oct) (AID 2282993); details: HepG2 Attagene cis-factorial Oct reporter, mRNA; actives raise or lower the signal
Outline: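 Readout is reporter transcript level from RT-PCR with fluorescent primer extension and capillary electrophoresis, fitted in both directions against DMSO. Transfected HepG2 reporter units report endogenous factor activity after 24 h dosing.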

[5] = BSK_3C_TissueFactor: BioMAP Diversity Plus: 3C Assay for Tissue Factor Biomarker Activity (AID 2282997); details: BioMAP 3C HUVEC, tissue factor biomarker readout; actives raise or lower the signal
Outline: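 HUVEC, 3C system, 24 h post-dose; Tissue Factor by ELISA; bidirectional fit vs DMSO baseline.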

[6] = BSK_3C_uPAR: BioMAP Diversity Plus: 3C Assay for Urokinase-type plasminogen activator receptor (uPAR) Biomarker Activity (AID 2282998); details: BioMAP 3C HUVEC, uPAR biomarker ELISA; actives raise or lower the signal
Outline: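 Cell-surface uPAR on HUVEC (3C system) read by ELISA at 24 h post-treatment, with DMSO as baseline and fitting in both directions. Parallel cultures stained with SRB to flag overt cytotoxicity.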

[7] = BSK_3C_VCAM1: BioMAP Diversity Plus: 3C Assay for Vascular cell adhesion molecule 1 (VCAM1) Biomarker Activity (AID 2282999); details: BioMAP 3C HUVEC, VCAM1 ELISA, cytokine-stimulated; actives raise or lower the signal
Outline: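 Vascular primary endothelium (human umbilical vein) was exposed to chemicals and assayed 24 h later. VCAM-1 levels came from ELISA, with DMSO serving as baseline for bidirectional fitting.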

[8] = BSK_4H_Eotaxin3: BioMAP Diversity Plus: 4H Assay for Eotaxin 3 Biomarker Activity (AID 2283000); details: primary human endothelial cells (HUVEC); actives raise or lower the signal
Outline: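 Readout is Eotaxin-3 (CCL26) level by ELISA in primary human umbilical vein endothelial cells harvested 24 h after chemical exposure; activity fitted in both directions against DMSO control.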

[9] = target: human Peroxisome Proliferator-activated Receptor alpha (PPARa), PPARA (gene 5465) (UniProt Q07869); test: ATG_PPARa_TRANS: Attagene TRANS-FACTORIAL HepG2 Assay for human Peroxisome Proliferator-activated Receptor alpha (PPARa) (AID 2283001; active means hit-call score of the fitted dose curve at least 0.9, where 1 is the maximum)
human Peroxisome Proliferator-activated Receptor alpha (PPARa), PPARA (gene 5465), sequence (Q07869 whole entry, looked up, the tested form may be a part): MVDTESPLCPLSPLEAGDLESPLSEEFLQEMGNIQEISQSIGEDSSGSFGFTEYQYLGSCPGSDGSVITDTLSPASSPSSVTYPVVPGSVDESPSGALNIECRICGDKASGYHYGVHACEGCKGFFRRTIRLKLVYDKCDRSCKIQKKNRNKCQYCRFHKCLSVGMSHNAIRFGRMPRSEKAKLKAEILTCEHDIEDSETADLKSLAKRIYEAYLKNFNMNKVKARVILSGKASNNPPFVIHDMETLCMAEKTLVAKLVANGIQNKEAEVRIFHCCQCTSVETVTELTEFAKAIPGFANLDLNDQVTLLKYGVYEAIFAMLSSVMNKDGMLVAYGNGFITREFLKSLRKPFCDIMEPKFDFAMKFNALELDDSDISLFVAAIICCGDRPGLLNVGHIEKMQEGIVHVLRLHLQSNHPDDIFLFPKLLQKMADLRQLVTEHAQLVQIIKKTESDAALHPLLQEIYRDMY
Outline: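 Exposure: 24 h, transiently transfected HepG2 cells. Endpoint: GAL4-UAS reporter mRNA, RT-PCR with capillary electrophoresis fluorescence. Baseline: DMSO; increases fitted.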

[10] = read-out: Intercellular Adhesion Molecule 1 (ICAM1), ICAM1 (gene 3383); test: BSK_3C_ICAM1: BioMAP Diversity Plus: 3C Assay for Intercellular Adhesion Molecule 1 (ICAM1) Biomarker Activity (AID 2283003); details: primary human endothelial cells (HUVEC); actives raise or lower the signal
Outline: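 Using DMSO as baseline, bidirectional curve fitting was applied to ICAM-1 ELISA signals from HUVEC in the 3C system, measured 24 h after compound addition.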

[11] = target: human Retinoic Acid Receptor beta (RARb), RARB (gene 5915) (UniProt P10826); test: ATG_RARb_TRANS: Attagene TRANS-FACTORIAL HepG2 Assay for human Retinoic Acid Receptor beta (AID 2283004; active means hit-call score of the fitted dose curve at least 0.9, where 1 is the maximum)
human Retinoic Acid Receptor beta (RARb), RARB (gene 5915), sequence (P10826 whole entry, looked up, the tested form may be a part): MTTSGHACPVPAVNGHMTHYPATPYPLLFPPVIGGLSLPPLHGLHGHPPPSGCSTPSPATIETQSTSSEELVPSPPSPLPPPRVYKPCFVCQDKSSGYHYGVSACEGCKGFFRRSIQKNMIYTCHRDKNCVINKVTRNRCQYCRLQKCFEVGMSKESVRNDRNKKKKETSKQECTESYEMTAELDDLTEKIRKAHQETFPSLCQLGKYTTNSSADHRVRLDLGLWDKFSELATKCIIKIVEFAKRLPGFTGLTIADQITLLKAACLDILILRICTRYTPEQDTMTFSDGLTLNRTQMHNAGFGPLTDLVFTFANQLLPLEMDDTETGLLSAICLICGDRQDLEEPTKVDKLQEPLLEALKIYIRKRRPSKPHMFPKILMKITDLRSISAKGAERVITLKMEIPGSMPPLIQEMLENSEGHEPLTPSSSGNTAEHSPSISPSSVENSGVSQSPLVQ
Outline: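 Readout is reporter mRNA induction: RNA reverse-transcribed, PCR-amplified, FAM-labelled, HpaI-cut and resolved by capillary electrophoresis. Transiently transfected HepG2 cells carrying exogenous NR–Gal4 chimeras were dosed for 24 h; activity fitted upward relative to DMSO.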

[12] = BSK_3C_Proliferation: Cell Proliferation Assessment in the BioMAP Diversity Plus: 3C Assay (AID 2283006); details: primary human endothelial cells (HUVEC);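 on AC50: potency may reflect either rise or fall in cell number versus DMSO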
Outline: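 Measured here: sulforhodamine B (0.1%) staining of TCA-fixed sub-confluent umbilical vein endothelial cultures 48 h post-dosing, absorbance 560 nm. DMSO served as negative control and baseline; both signal gain and loss were modelled.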

[13] = target: Peroxisome proliferator-activated receptor gamma (Homo sapiens) (UniProt P37231); test: ATG_PPARg_TRANS: Attagene TRANS-FACTORIAL HepG2 Assay for human Peroxisome Proliferator-activated Receptor-gamma (PPARg) (AID 2283007; active means hit-call score of the fitted dose curve at least 0.9, where 1 is the maximum)
Peroxisome proliferator-activated receptor gamma (Homo sapiens), sequence (P37231 whole entry, looked up, the tested form may be a part): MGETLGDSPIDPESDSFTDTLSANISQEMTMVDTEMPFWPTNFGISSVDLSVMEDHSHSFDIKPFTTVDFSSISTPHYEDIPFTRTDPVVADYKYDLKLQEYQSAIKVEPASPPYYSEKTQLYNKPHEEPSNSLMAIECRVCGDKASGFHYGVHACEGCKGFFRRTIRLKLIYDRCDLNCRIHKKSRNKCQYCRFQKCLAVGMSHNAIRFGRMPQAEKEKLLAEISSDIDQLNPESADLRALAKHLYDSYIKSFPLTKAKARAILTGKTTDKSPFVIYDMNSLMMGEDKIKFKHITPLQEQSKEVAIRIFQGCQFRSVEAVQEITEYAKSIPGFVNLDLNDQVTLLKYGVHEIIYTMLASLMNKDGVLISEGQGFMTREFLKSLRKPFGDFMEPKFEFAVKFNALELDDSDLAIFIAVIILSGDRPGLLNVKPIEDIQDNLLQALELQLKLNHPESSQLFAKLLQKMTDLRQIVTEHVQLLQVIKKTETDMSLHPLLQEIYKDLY
Outline: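 HepG2 cells are transiently transfected with GAL4-UAS reporter units driven by chimeric NR-Gal4 fusions and dosed for 24 h. Reporter mRNA is quantified by RT-PCR, 6-FAM labelling, HpaI digestion and capillary electrophoresis. Induction is scored against DMSO.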

[14] = target: Nuclear receptor subfamily 1 group I member 2 (Homo sapiens) (UniProt O75469); test: ATG_PXR_TRANS: Attagene TRANS-FACTORIAL HepG2 Assay for human Pregnane X Receptor (PXR) (AID 2283008; active means hit-call score of the fitted dose curve at least 0.9, where 1 is the maximum)
Nuclear receptor subfamily 1 group I member 2 (Homo sapiens), sequence (O75469 whole entry, looked up, the tested form may be a part): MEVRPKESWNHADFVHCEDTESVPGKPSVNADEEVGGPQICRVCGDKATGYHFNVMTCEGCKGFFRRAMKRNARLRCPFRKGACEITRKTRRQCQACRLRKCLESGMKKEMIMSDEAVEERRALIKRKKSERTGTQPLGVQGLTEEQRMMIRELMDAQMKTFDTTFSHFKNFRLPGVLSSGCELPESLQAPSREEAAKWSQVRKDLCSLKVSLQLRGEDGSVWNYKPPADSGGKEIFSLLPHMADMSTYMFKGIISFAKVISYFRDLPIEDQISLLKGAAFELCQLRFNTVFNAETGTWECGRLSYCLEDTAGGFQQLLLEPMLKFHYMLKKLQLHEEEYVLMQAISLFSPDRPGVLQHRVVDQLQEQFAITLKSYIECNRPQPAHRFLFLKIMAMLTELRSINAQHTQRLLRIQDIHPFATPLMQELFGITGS
Outline: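 Transient HepG2 transfectants carrying multiplexed reporter transcription units; PXR activity read through a Gal4 chimera. 24 h exposure. RT-PCR/CE fluorescence; upward curve fit referenced to DMSO.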

[15] = target: human RAR-related Orphan Receptor gamma (RORg), RORC (gene 6097) (UniProt P51449); test: ATG_RORg_TRANS: Attagene TRANS-FACTORIAL HepG2 Assay for human RAR-related Orphan Receptor gamma (RORg) (AID 2283011; active means hit-call score of the fitted dose curve at least 0.9, where 1 is the maximum)
human RAR-related Orphan Receptor gamma (RORg), RORC (gene 6097), sequence (P51449 whole entry, looked up, the tested form may be a part): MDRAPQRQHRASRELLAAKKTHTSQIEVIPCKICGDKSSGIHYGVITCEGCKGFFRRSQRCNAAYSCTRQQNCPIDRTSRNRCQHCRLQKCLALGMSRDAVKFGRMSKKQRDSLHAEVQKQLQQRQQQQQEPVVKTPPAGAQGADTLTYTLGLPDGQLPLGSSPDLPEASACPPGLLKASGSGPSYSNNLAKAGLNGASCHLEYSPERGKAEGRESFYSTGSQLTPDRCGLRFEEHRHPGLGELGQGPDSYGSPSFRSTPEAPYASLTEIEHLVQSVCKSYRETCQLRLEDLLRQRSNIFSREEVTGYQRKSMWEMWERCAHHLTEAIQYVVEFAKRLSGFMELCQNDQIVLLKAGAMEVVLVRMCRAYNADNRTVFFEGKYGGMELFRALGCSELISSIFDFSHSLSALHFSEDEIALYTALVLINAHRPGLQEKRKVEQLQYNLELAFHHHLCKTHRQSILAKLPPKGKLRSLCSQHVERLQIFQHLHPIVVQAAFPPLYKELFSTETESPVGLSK
Outline: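 Transient MRTU transfection of HepG2 (TRANS format, exogenous NR-Gal4 chimera). 24 h dosing. Total RNA → oligo(dT) RT → PCR → 6-FAM labelling → HpaI cut → CE. Gain vs DMSO.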

[16] = target: Cellular tumor antigen p53 (Homo sapiens) (UniProt P04637); test: ATG_p53_CIS: Attagene CIS-FACTORIAL HepG2 Assay for human p53 Transcription Factor (AID 2282994); details: HepG2 p53 cis-element reporter, Attagene mRNA; actives raise or lower the signal
Cellular tumor antigen p53 (Homo sapiens), sequence (P04637 whole entry, looked up): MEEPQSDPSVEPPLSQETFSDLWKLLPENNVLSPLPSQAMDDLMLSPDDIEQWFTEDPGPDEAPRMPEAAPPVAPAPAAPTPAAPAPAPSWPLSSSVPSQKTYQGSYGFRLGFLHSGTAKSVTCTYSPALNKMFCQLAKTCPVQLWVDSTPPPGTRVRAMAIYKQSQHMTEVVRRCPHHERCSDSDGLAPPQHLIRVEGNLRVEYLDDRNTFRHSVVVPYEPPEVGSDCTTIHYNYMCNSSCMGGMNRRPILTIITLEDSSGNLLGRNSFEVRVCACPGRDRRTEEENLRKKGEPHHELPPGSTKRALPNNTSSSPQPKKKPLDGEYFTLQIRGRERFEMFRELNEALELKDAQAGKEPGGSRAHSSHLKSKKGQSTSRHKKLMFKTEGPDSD
Outline: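 Transiently transfected HepG2 (multiple cis reporter transcription units); exposure 24 h; reporter RNA via RT-PCR, 6-FAM extension, 2 h HpaI digest at 37 C, CE detection; DMSO baseline.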

[17] = target: human Peroxisome Proliferator-activated Receptor delta (PPARd), PPARD (gene 5467) (UniProt Q03181); test: ATG_PPARd_TRANS: Attagene TRANS-FACTORIAL HepG2 Assay for human Peroxisome Proliferator-activated Receptor delta (PPARd) (AID 2283002; active means hit-call score of the fitted dose curve at least 0.9, where 1 is the maximum)
human Peroxisome Proliferator-activated Receptor delta (PPARd), PPARD (gene 5467), sequence (Q03181 whole entry, looked up, the tested form may be a part): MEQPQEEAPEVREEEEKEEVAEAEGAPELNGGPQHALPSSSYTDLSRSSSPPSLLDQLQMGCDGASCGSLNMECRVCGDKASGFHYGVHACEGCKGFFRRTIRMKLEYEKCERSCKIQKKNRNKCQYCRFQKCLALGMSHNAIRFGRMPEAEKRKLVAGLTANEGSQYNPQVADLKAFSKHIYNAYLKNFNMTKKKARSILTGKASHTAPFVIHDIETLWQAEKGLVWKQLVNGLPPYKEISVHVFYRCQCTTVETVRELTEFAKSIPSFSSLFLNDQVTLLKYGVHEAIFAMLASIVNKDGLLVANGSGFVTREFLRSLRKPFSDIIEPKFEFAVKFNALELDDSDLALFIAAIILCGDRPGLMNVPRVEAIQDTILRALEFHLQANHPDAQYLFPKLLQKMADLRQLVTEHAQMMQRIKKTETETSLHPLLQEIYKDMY
Outline: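 HepG2 cells transiently transfected with multiplexed GAL4-UAS reporter units and exogenous chimeric NR-Gal4 proteins; 24 h compound exposure. Reporter mRNA measured by RT-PCR, 6-FAM labelling, HpaI digestion and capillary electrophoresis; gain of signal versus DMSO.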

[18] = target: human Retinoic Acid Receptor gamma (RARg), RARG (gene 5916) (UniProt P13631); test: ATG_RARg_TRANS: Attagene TRANS-FACTORIAL HepG2 Assay for human Retinoic Acid Receptor gamma (RARg) (AID 2283009; active means hit-call score of the fitted dose curve at least 0.9, where 1 is the maximum)
human Retinoic Acid Receptor gamma (RARg), RARG (gene 5916), sequence (P13631 whole entry, looked up, the tested form may be a part): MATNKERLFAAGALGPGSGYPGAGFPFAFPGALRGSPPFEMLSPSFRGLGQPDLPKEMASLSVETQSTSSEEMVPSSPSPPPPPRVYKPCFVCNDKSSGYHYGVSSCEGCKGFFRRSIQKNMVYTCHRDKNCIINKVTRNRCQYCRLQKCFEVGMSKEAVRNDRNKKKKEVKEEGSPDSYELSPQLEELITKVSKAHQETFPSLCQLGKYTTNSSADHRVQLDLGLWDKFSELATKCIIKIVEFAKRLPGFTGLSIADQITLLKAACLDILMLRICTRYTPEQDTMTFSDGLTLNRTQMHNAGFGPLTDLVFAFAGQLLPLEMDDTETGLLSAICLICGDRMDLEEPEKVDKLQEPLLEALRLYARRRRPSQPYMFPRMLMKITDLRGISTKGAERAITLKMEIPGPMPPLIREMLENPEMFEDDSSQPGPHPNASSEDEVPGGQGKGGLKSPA
Outline: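 Gain-of-signal relative to DMSO is reported from fluorescent capillary electrophoresis of RT-PCR reporter products. These came from HepG2 cells expressing transfected RARg-GAL4 chimeras with UAS reporters, harvested 24 h after dosing.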

[19] = ATG_NF_kB_CIS: Attagene CIS-FACTORIAL HepG2 Assay for human Nuclear Factor Kappa B (NF-kB) (AID 2282991); details: HepG2 Attagene cis-factorial NF-kB reporter mRNA; actives raise or lower the signal
Outline: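 HepG2 cells transfected with cis-promoter-driven reporter units, so endogenous transcription factor activity is measured. Reporter mRNA quantified 24 h after dosing by RT-PCR and capillary electrophoresis, with bidirectional fitting against DMSO.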

[20] = target: Retinoic acid receptor RXR-alpha (Homo sapiens) (UniProt P19793); test: ATG_RXRa_TRANS: Attagene TRANS-FACTORIAL HepG2 Assay for human Retinoid X Receptor alpha (RXRa) (AID 2283012; active means hit-call score of the fitted dose curve at least 0.9, where 1 is the maximum)
Retinoic acid receptor RXR-alpha (Homo sapiens), sequence (P19793 whole entry, looked up, the tested form may be a part): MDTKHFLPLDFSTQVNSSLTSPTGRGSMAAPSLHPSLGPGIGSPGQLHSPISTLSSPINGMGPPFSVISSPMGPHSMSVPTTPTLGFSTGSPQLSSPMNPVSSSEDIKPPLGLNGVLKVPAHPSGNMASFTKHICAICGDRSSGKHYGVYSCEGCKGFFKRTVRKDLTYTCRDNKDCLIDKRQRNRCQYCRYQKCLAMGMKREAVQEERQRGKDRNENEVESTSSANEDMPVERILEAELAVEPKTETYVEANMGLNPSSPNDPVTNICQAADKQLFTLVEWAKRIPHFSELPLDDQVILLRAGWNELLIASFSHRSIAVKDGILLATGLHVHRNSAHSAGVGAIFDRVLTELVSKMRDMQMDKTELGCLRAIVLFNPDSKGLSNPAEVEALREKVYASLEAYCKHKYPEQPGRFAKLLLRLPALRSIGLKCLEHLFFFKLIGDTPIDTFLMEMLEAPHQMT
Outline: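 Chimeric NR-GAL4 trans-activation in HepG2, 24 h treatment; reporter transcripts quantified by fluorescence on capillary electrophoresis, analysed for upward change from DMSO.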

Measured: AC50

CCCCCOC(=O)COc1cc(N2C(=O)C3=C(CCCC3)C2=O)c(F)cc1Cl
active: [3] 20.7 µM | [7] 26.5 µM | [12] 14.3 µM
not listed: [16] | [17] | [18] | [19] | [20]
inactive: all other assays above

Cc1nn(C)c(Oc2ccccc2)c1C=NOCc1ccc(C(=O)OC(C)(C)C)cc1
active: [1] 0.0424 µM | [3] 0.0249 µM | [4] 0.0401 µM | [6] 7.77 µM | [7] 32.5 µM | [12] 7.65 µM | [13] 1.88 µM
not listed: [19] | [20]
inactive: all other assays above

Oc1ccc(C(c2ccc(O)cc2)C(Cl)(Cl)Cl)cc1
active: [5] 36.4 µM | [6] 31.5 µM | [7] 30.3 µM | [8] 31.4 µM | [10] 27.6 µM | [12] 19.8 µM
not listed: [11] | [17] | [18] | [19] | [20]
inactive: all other assays above

CCOC(=O)[C@H](C)Oc1ccc(Oc2nc3ccc(Cl)cc3o2)cc1
active: [3] 50 µM
not listed: [9] | [11] | [15] | [17]
inactive: all other assays above

OB(O)O
not listed: [19] | [20]
inactive: all other assays above

CCOC(=O)C(C)Oc1ccc(Oc2cnc3cc(Cl)ccc3n2)cc1 (stereo unspecified)
not listed: [11] | [16] | [17] | [19] | [20]
inactive: all other assays above

S=C([S-])NCCNC(=S)[S-].[Mn+2]
inactive: [1] | [2] | [3] | [4] | [5] | [6] | [7] | [9] | [10] | [13]
active: [8] 26.8 µM

COC(=O)c1ccc(I)cc1S(=O)(=O)NC(=O)Nc1nc(C)nc(OC)n1
not listed: [11] | [14] | [15] | [17] | [18] | [19] | [20]
inactive: all other assays above
